Our source for the inhibition values is PubChem BioAssay AID873 (PCMD, 2007).

Out of some 210,000 compounds screened, about 1,300 (0.62%) were called active.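 Rule for the calls: active = inhibition of 40% or more; inactive = the rest.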 Many of the other results were omitted from the sample, so actives are more common in it than they were.

Kallikrein-5 (Homo sapiens), sequence (Q9Y337 67-293 limits assumed): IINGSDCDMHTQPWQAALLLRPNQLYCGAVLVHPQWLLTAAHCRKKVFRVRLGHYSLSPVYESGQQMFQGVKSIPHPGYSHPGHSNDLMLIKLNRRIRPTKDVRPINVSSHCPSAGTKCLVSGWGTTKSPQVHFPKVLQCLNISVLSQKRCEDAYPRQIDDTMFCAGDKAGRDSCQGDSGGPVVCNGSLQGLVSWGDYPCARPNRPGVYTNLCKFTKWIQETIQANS

This test addresses Kallikrein-5 (Homo sapiens) (UniProt Q9Y337). Nature of the test: human KLK5 protease inhibitors, primary screen, biochemical, 1536-well (AID 873).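 Note: 0% = enzyme controls without compound and 100% = no-enzyme blanks.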 The following applies: recombinant hK5, fluorogenic AMC substrate cleavage; at 5 µM; hits give high values.
What is called inhibition is the relative decrease from the control value, in per cent. Regarding `CC(C)n1c(=O)c(C=Nc2ccc(Br)cc2)c(O)n(Cc2ccco2)c1=O`, the inhibition is 115% (active). For `CN(C)CC1Oc2ccccc2OC1(O)c1ccccc1` (stereo not given), the inhibition was -2.65% (inactive). Take `O=C(O)COc1ccccc1/C=C1\C(=O)NC(=O)N(CCC2=CCCCC2)C1=O`: the inhibition was 0.1% (inactive). Regarding `CC(C)c1ccc(-n2c(O)c(/C=N/N3CCOCC3)c(=O)[nH]c2=S)cc1`, the inhibition is -2.01% (inactive).

On to `O=c1[nH]c(=O)n(Cc2ccccc2)c(O)c1/C=N/Nc1c(F)c(F)c(F)c(F)c1F`, for which the inhibition was 3.18% (inactive).
